The list is not random: actives were taken first. Their share in the collection is about 1.5%.
Integrin act MD: integrin-mediated muscular dystrophy alleviation activation | alpha7betagal myoblasts, beta-gal FDG fluorescence, 48 h | AID 624291 | Potency, µM (series often up to 38.3 µM), inactives show top-dose activation, most hits filed as activators | hit rate 0.064% among 350,000;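 further: potency means the concentration at half of the fitted maximal effect; 100% = response of the positive control SU9516; nearly all actives have a fitted effect of over 60% in size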
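Alpha7betagal+/- myoblasts (passage 13) were plated 16-24 hr, then exposed to compounds (1:260 dilution of DMSO stock) for 48 hours at 37C. After MPER lysis, β-galactosidase reporter activity was read as FDG fluorescence (ex 480/em 540) after 30 minutes.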
12-LOX inh: blocks human arachidonate 12S-lipoxygenase | Potency, µM (doses to about 108 µM), without a hit: top-dose activity change, negative = inhibition, most hits filed as inhibitors | P18054 | purified 12hLO, xylenol orange hydroperoxide absorbance | AID 1671190 | hit rate 1.1% among 580,000; further: potency means the concentration at half of the fitted maximal effect; on the % scale 0 is the no-effect control and ±100 the full control effect
Target sequence (P18054 whole entry, looked up): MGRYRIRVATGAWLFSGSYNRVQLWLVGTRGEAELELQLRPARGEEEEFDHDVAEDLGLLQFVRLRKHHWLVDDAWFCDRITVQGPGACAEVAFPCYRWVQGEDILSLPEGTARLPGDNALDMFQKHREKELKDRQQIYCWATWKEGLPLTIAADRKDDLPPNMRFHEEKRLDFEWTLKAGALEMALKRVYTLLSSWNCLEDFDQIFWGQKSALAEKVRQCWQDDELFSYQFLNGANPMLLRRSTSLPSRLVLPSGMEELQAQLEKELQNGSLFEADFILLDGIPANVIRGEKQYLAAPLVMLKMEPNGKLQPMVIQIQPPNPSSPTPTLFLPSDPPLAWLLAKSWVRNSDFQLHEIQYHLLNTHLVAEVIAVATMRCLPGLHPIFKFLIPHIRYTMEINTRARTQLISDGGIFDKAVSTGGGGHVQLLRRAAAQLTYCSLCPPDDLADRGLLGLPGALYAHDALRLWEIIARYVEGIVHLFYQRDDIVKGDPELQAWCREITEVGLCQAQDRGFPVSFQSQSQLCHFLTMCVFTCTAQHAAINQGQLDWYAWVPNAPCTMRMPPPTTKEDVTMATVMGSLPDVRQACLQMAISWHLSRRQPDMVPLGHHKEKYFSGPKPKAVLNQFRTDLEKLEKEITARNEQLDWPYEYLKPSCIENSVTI
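Purified human 12hLO at 150 nM in 25 mM Hepes, 0.01% Triton X-100, pH 7.0, preincubated 15 min at room temperature with compound. Reaction started with 40 uM arachidonic acid, 30 min at room temperature. Hydroperoxide measured by Fe-xylenol orange, 573/405 nm absorbance ratio.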
Nrf2 activator: activators of Nrf2 (ARE) signaling; AREc32 ARE-luciferase reporter (MCF7-derived line), luminescence, 24 h; Potency, µM (titrated, usually from 46.1 µM), for the others: at the highest dose activation, hits mostly activators; hit rate 0.31% among 410,000; AID 624171; further: potency means the concentration at half of the fitted maximal effect; % of control where 0% means no effect; nearly all actives have a fitted effect of over 65% in size
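Each well held 1000 AREc32 cells, which were incubated with compound for 24 hr at 37 deg C after overnight attachment, and ARE reporter activity was quantified by firefly luciferase luminescence.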
uPA surface inh: cell surface uPA generation inhibition | cell surface uPA generation assay, qHTS | Potency, µM (titrated, usually from 38.3 µM), for inactives: top-dose activity change, negative = inhibition, hits mostly inhibitors | hit rate 0.31% among 330,000; active means well fitted inhibition curve with a large enough effect; inconclusive means small, poorly fitted or top-dose-only effect; inactive means no such curve, though single readings can be large or run the other way; tested in mouse RAW 264.7 cells; further: potency means the concentration at half of the fitted maximal effect; on the % scale 0 is the no-effect control and ±100 the full control effect; nearly all actives have a fitted effect of over 55% in size
IL-2 act: activates IL-2 in a cell-based reporter assay; IL-2 activation reporter assay, cell-based qHTS; stimulated with anti-CD3/CD4/CD28 beads; in transgenic mouse T cells; activation, % (series mostly up to about 46 µM); hit rate 0.065% among 360,000; AID 652025; in the data active means activation above about 50%; inconclusive means mostly about 30% to 49%; further: 0% is about no effect
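Unstimulated transgenic mouse T cells preincubated 60 min with compound, then stimulated with anti-CD3/anti-CD4-coated beads plus anti-CD28 for 18 h at 37 degrees C. IL-2 response read as EGFP and DsRed fluorescence by plate cytometry.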
Numbers without * were called inactive; ? = inconclusive; . = no result given; ! = a repeat was not active; [ ] = dose if it differs, or a comment. Unless noted, the call rests on the fitted dose curve; in most records, active means well fitted curve in the direction sought with a large enough effect; inconclusive means small, poorly fitted or top-dose-only effect, or another doubt; inactive means no such curve, though single readings can be large; an effect the other way counts as inactive or inconclusive.

SMILES	Integrin act MD	12-LOX inh	Nrf2 activator	uPA surface inh	IL-2 act
O=C(Cc1ccccc1)N/N=C/c1ccc([N+](=O)[O-])s1	-53.0%	2.3%	-0.4%	-10.5%	0.0
CC(CCc1ccc(O)cc1)NCCc1ccc(O)c(O)c1 (configuration not stated)	.	1.44µM*!	5.6%	7.94µM*	1.6
O=C1COc2ccc(OCc3ccccc3)nc2CN1Cc1ccc(F)cc1	.	-9.8%[176 µM]	.	.	.
Cc1c(C(=O)N/N=C/c2ccccc2)[nH]c2ccc(Cl)cc12	-55.8%	1.1%	0.7%	2.82µM*	-0.5
O=C(CSc1ccc(-c2ccco2)nn1)N1CCCCC1	4.6%	13.7%	?	-0.6%	0.9
COc1ccc(CCNC(=S)NNC(=S)NCC2CCCO2)cc1OC (configuration not stated)	.	-44.7%	.	.	.
Cc1ccc(NC(=O)COCc2cc(-c3ccc(F)cc3)on2)cc1Cl	.	0.9%	.	.	.
COC(=O)C12CC3CCC(CC(C(=O)OC)(C1)C3=O)C2=O	.	20.2%	.	.	.
CS(=O)(=O)c1ccc2nc(NC(=O)c3ccco3)sc2c1	29.5%	-20.1%	0.1%	10µM*	-1.4
O=C(Nc1ncccc1O)c1ccc(S(=O)(=O)Nc2ccccc2)cc1	0.0%	-26.5%	11.2µM*	-16.6%	0.5
C#CCN(C)C(=O)[C@@H](C)C1CC[C@@]2(C)Cc3sc(NC(=O)C4CC4)nc3[C@@H](C)[C@@H]2[C@H]1O (some centres not stated)	.	112µM*	.	.	.
O=C(O)c1ccc(NC(=S)NC(=O)c2ccc(-c3ccc(Br)cc3)o2)cc1	?	17.8µM*	0.5%	0.4%	-1.0
CNC(=O)CN1CCCCC1C(=O)Nc1cccc(-c2cccc(OC)c2)c1 (configuration not stated)	.	32.0%	.	.	.
COc1ccc(-c2cc3nc4c(c(=O)n3[nH]2)CN(C(=O)c2n[nH]c3c2CCCCCC3)CC4)cc1	.	-0.1%	.	.	.
Cc1ccc(C(=O)NCc2nnc3cc(-c4nc(C5CC5)no4)ccn23)cc1F	.	-5.5%	.	.	.
CC(C)c1cc(C(C)C)c(CC(=O)NS(=O)(=O)Oc2c(C(C)C)cccc2C(C)C)c(C(C)C)c1	.	24.3µM*	.	.	.
CC[n+]1c(/C=C/C=C/N(C(C)=O)c2ccccc2)sc2cc(OC)ccc21	-54.7%	?	10.4%	-8.8%	54.5*
CCNC(=O)N[C@H]1[C@H](O)[C@H](O)C[C@@H]1C1CCCCC1	.	3.5%[176 µM]	.	.	.
O=C(/C=C/C(=O)OCCc1ccccc1)OCCc1ccccc1	.	-15.8%	.	.	.
Cc1ccnc(N/C=C(/Cl)C(=O)C(F)(F)F)c1	.	39.8µM*	.	.	.
COc1ccc(NC(=O)C2C3CCC(O3)C2C(=O)O)c(C)c1 (configuration not stated)	-33.4%	-6.6%	3.4%	-8.3%	-0.1
COCCn1c(COc2ccccc2-c2ccccc2)n[nH]c1=S	.	28.2µM*	.	.	.
CCOC(=O)C1=C(CN2CCN(C(=O)OCC)CC2)NC(=O)NC1c1cccc(OC)c1OC (configuration not stated)	.	-11.9%	.	.	.
CC(C)c1noc(CSc2nc(C3CC3)nc3ccccc23)n1	.	28.7%	.	.	.
Cc1cccc(-n2nc([N+](=O)[O-])c(=NC3CCN(Cc4ccccc4)CC3)n2O)c1	4.0%	-0.5%	0.3%	2.82µM*	0.0
SMILES	Integrin act MD	12-LOX inh	Nrf2 activator	uPA surface inh	IL-2 act
Cc1cnc(C2CCC2)n1CC1CCN(C(=O)NC2CCCCC2)CC1	.	94.8%	.	.	.
Cc1cccc(/C=N\N=C\c2cccc(C)c2)c1	?	12.6%	1.9%	3.6%	-0.7
C=CCN1c2ccccc2[C@]23C[C@@H](C(=O)OC)N(C(=O)OCC)C2=NC(C(=O)OC)=C(C(=O)OC)[C@H]13	-11.2%	-28.0%	0.4%	-27.0%	-3.8
CCc1ccc2oc(C(=O)Nc3ccc(S(=O)(=O)Nc4cc(C)nc(C)n4)cc3)cc(=O)c2c1	.	17.8µM*	.	.	.
CCC(=O)Nc1cccc(-c2ccc(N3CCN(C)CC3)nn2)c1	-1.3%	.	3.4%	?	0.8
Cc1ccc(SCc2cc(=O)c3c(=O)n(-c4ccccc4)[nH]c3[nH]2)cc1	23.2%	35.5µM*	0.2%	4.3%	-1.3
CC(C)(C)NC(=O)COC(=O)c1ccc2ccccc2n1	.	-25.8%	.	.	.
O=C(O)[C@]12CCCN[C@@H]1CCN(c1cc(N3CCOCC3)ncn1)C2	.	35.2%	.	.	.
CCCC1c2nccn2CCCN1C(=O)c1noc(C)c1COC (configuration not stated)	.	3.8%	.	.	.
O=C1C=CC(=O)C(C2=C3C(=O)N(CCc4ccccc4)CC(=O)N3CCC2)=C1	-45.2%	39.8µM*	?	4.1%	-4.6
O=C(/C=C\NCC(=O)c1ccccc1)c1ccc2ccccc2c1	-12.1%	35.5µM*	5.9%	-8.0%	-2.1
O=C(Nc1nc2ccccc2[nH]1)c1cccc(Cl)c1	-17.7%	5.9%	5.01µM*	?	-0.1
